Screens from PubChem.
Cycloheximide cs – Cycloheximide Counterscreen for Small Molecule Inhibitors of Shiga Toxin; cell reporter, cycloheximide protein synthesis inhibition counterscreen; max response, %; actives 12% (n = 300,000); AID 2314, 2010; in the data active means max response mostly above about 13%, no sharp cut-off; inactive means mostly below about 14%; further: read at 38.3 µM for the half of the compounds with a filed dose; 0% is about no effect
Shiga toxin inh – A qHTS for Small Molecule Inhibitors of Shiga Toxin. actives 9.2% (n = 290,000). Vero cells, Shiga toxin protein synthesis inhibition reporter. inhibition, % at 38.7 µM. AID 2315, 2010; in the data active means inhibition mostly above about 28%, no sharp cut-off; inactive means mostly below about 43%; further: 0% is about no effect
Sm TGR inh – qHTS Assay for the Inhibitors of Schistosoma Mansoni Peroxiredoxins; Schistosoma mansoni thioredoxin glutathione reductase (TGR), Q962Y6; purified TGR, DTNB reduction, TNB absorbance 405 nm; Potency, µM (series often up to 114 µM), inactives show at the highest dose activity change, negative = inhibition, usual class: inhibitors; actives 3% (n = 360,000); AID 485364, 2010; further: potency means the concentration at half of the fitted maximal effect; on the % scale 0 is the no-effect control and ±100 the full control effect; nearly all actives have a fitted effect of over 60% in size
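First, TGR (20 nM dispensed) and NADPH were mixed with compound. Second, a 15 min room-temperature incubation followed. Third, further NADPH and then DTNB were added to start the reaction. Finally, TNB absorbance was monitored kinetically.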
LmPK inhibitor – qHTS Assay for Inhibitors of Leishmania Mexicana Pyruvate Kinase (LmPK). Q27686. Potency, µM (highest dose often 57.5 µM), for the others: at the highest dose activity change, negative = inhibition, usual class: inhibitors. purified LmPK, Kinase-Glo ATP luminescence, 1 h. actives 0.37% (n = 290,000); further: potency means the concentration at half of the fitted maximal effect; on the % scale 0 is the no-effect control and ±100 the full control effect
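ATP generated from ADP (0.1 mM) and PEP (0.5 mM) by 0.1 nM LmPK over 1 h at room temperature (pH 7.2 imidazole buffer) was detected by coupled luciferase luminescence. Values were normalized to uninhibited and no-enzyme wells.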
FBPA Giardia inh – qHTS Assay for Inhibitors of Fructose-1,6-bisphosphate Aldolase from Giardia Lamblia | A8B2U2 | purified Giardia FBPA | Potency, µM (series often up to 59.6 µM), inactives show top-dose activity, negative = inhibition, usual class: inhibitors | actives 0.71% (n = 290,000) | AID 2451, 2010; further: potency means the concentration at half of the fitted maximal effect; on the % scale 0 is the no-effect control and ±100 the full control effect; nearly all actives have a fitted effect of over 55% in size
Target sequence (A8B2U2 whole entry, looked up): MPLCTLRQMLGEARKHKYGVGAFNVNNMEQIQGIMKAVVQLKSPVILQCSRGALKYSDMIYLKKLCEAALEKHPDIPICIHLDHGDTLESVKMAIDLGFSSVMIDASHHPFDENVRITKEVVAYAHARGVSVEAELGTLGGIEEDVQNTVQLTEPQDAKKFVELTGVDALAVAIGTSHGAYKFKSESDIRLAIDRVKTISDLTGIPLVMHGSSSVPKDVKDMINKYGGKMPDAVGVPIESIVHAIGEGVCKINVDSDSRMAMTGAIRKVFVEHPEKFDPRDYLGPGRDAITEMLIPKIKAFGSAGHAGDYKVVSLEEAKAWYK
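Giardia FBPA (40 nM reagent) was preincubated 10 min at RT with compound (up to 57.5 uM final), then substrate plus GAPDH/TPI/NAD/arsenate coupling system with diaphorase/resazurin was added; resorufin fluorescence (525/598 nm) was read after 20 min.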
TbPYK inhibitor – qHTS of Trypanosoma Brucei Inhibitors. pyruvate kinase (Trypanosoma brucei), Q57TT1. TbPYK enzyme, Kinase-Glo Plus ATP luminescence, 45 min. Potency, µM (highest dose often 76.8 µM), for inactives: at the top dose activity, negative = inhibition, most hits filed as inhibitors. actives 0.12% (n = 410,000); further: potency means the concentration at half of the fitted maximal effect; on the % scale 0 is the no-effect control and ±100 the full control effect; nearly all actives have a fitted effect of over 50% in size
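Screened from lowest to highest concentration, compounds were pinned into TbPYK/substrate mixtures, and ADP (130 uM final) was added. Plates sat at room temperature for 45 min prior to Kinase-Glo Plus detection by luminescence.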
An asterisk follows results filed as active; ? = inconclusive; . = no result given; + = active, no number; [ ] = another dose, or the depositor's remark. The full list was thinned out, with hits kept by preference. Unless noted, the call rests on the fitted dose curve; in most records, active means well fitted curve in the direction sought with a large enough effect; inconclusive means small, poorly fitted or top-dose-only effect, or another doubt; inactive means no such curve, though single readings can be large; an effect the other way counts as inactive or inconclusive.

SMILES	Cycloheximide cs	Shiga toxin inh	Sm TGR inh	LmPK inhibitor	FBPA Giardia inh	TbPYK inhibitor
C=CC[N+]1([C@H]2C[C@H]3[C@@H]4CC[C@H]5C[C@H](OC(C)=O)[C@@H](N6CCCCC6)C[C@]5(C)[C@H]4CC[C@]3(C)[C@H]2OC(=O)CC)CCCCC1	.	.	.	.	.	-7.5%
COc1ccc(NC(=O)CN(c2ccc(C)cc2)S(=O)(=O)c2cccs2)cc1	.	.	7.2%	.	.	-2.2%
Cc1ccc(C(=O)NCC(=O)NC2CCC(C)CC2)s1 (stereo unspecified)	.	.	-0.5%	.	.	-4.6%
Cc1cc(NC(=O)c2ccccc2[N+](=O)[O-])ccc1Br	50.5*	133.9*	-1.2%	-3.5%	-10.3%	0.8%
CCOC(=O)NC(=O)/C(C#N)=C\Nc1sccc1C(=O)OC	0.3	31.1	.	1.3%	-16.9%	0.8%
O=C(N/N=C\c1ccc(F)cc1)c1ccc(F)cc1	46.9*	75.3*	-0.7%	12.9%[11.5 µM]	-1.0%	2.2%
COCCNc1nc(Nc2ccc(F)cc2)c2sccc2n1	.	.	.	.	.	-2.2%
CCOC(=O)Cc1csc(NC(=O)c2cc(C)on2)n1	.	.	.	.	.	9.1%
O=C(Cn1cncn1)N/N=C/c1cc([N+](=O)[O-])ccc1O	-1.0	8.0	-2.3%	-14.6%	-4.7%	-0.2%
COc1ccc(NC(=O)CSc2nnc(C)n2C2CC2)cc1S(=O)(=O)N1CCOCC1	.	.	-17.5%	.	.	-1.3%
Nc1nc(Cl)cc(Nc2ccccc2Cl)n1	11.7*	18.1	3.4%	3.9%	0.2%	4.6%
Cc1ccc2nc(N(CCN3CCOCC3)C(=O)CCS(=O)(=O)c3ccccc3)sc2c1	.	.	-21.2%	.	.	-0.8%
COc1ccc(CCNC(=O)c2cnc3ccccc3n2)cc1	14.5*	43.1	10.0%	-0.3%	-2.5%	-3.3%
CCC(C)[C@@H](NC(=O)OC(C)(C)C)c1nnc(S(=O)(=O)Cc2cccc(C)c2)o1 (stereo partly specified)	30.9*	77.2*	2µM*	4.3%	-10.7%	-4.2%
Cc1ccccc1COc1ccc(-c2nn[nH]n2)cc1	26.7*	31.6*	-14.0%	-3.5%	?	-14.7%
COc1ccc(-c2ccc(CNCCCSc3nnnn3C)o2)cc1Cl	.	.	-13.6%	.	.	0.9%
COc1ccc2c(c1)c1c(c(=O)n(-c3ccc(C)cc3)c(=O)n1CC(=O)c1ccc(Cl)cc1)n2C	.	.	1.2%	.	.	-2.4%
CN(C(=O)c1nn(C)c2c1CSc1ccccc1-2)c1ccc(F)cc1	-1.6	-3.2	-0.4%	2.6%	-9.7%	-11.7%
Cc1cc(C)n(-c2nnc(NC(C)(C)C)nn2)n1	26.1*	53.9*	-6.8%	-28.8%	-13.5%	-3.0%
O=C(N/N=C/c1cccc(C(F)(F)F)c1)c1ccc(O)cc1	13.6	98.8	2.2%	0.4%	-7.1%	-4.7%
CCCCC(=O)Nc1cnc(NC(=O)c2cccs2)cc1C	31.1*	.	-15.4%	0.7%	9.2%	0.6%
CNC1CCC(c2ccc(Cl)c(Cl)c2)c2ccccc21 (stereo unspecified)	.	.	.	.	-3.9%	.
O=C(Nc1ccccc1)C1=C[C@@H](c2ccc(Br)cc2)C[C@@H](OCCCCO)O1	52.0*	86.1*	-24.7%	7.3%	-0.9%	-1.5%
Cc1cc(OC(C)C(=O)NCC2CCCO2)cc(C)c1Cl (stereo unspecified)	-2.0	-1.3	1.1%	0.7%	.	1.7%
CC(Oc1ccc(Cl)cc1Cl)C(=O)Nc1cccc(O)c1 (stereo unspecified)	30.8*	43.0	.	0.5%	0.2%	-6.5%
Cn1nc(CSc2ccccc2)c(C=O)c1Cl	40.8*	55.7	7.9%	-13.8%	0.0%	-2.6%
COc1ccc(-c2cc(C(F)(F)F)nc(SCCC(=O)Nc3ccc(OC)c(OC)c3)n2)cc1	.	.	1.2%	.	.	1.3%
CCc1ccc(OCC(=O)N/N=C(\C)c2ccc3c(c2)OCCO3)cc1	13.0*	-10.2	-6.8%	1.9%	-0.1%	1.2%
COc1nc(C)c2cc(C)oc2n1	-4.0	-4.9	-9.1%	-3.8%	0.9%	-6.5%
